Laboratory results: PubChem BioAssay (Tox21)
A number with no mark means an inactive call. Results filed as inconclusive are left out. A call without a number means that no potency is given here. The source made the active and inactive calls. Unless noted, calls follow the shape of the dose curve; as a rule, active = well fitted curve in the direction sought with a large enough effect in the repeat runs; inconclusive = weak or mixed curves; inactive = no such curve, though single readings can be large; an effect the other way counts as inactive or inconclusive.

Tests used:
[1] = qHTS assay for small molecules that induce genotoxicity in human embryonic kidney cells expressing luciferase-tagged ATAD5 (AID 651632); also: nearly all actives have a fitted effect of over 15% in size
Procedure, shortened: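 DMSO vehicle served as the control. HEK293T reporter cells, 16 hr at 37C, then 30 min Amplite at room temperature; ATAD5 induction is measured as luciferase activity.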

[2] = qHTS assay for small molecule agonists of the p53 signaling pathway - cell viability (AID 651633; calls by dose curve;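 also: p53RE-bla HCT reporter cells with a stable beta-lactamase p53 reporter; nearly all actives have a fitted effect of over 30% in size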)
Procedure, shortened: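 p53RE-bla cells were treated with compound for 16 hours at 37 C. Cytotoxicity was then measured as CellTiter-Glo luminescence after 30 min at room temperature.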

[3] = qHTS assay for small molecules that induce genotoxicity in human embryonic kidney cells expressing luciferase-tagged ATAD5 - cell viability (AID 651634; calls by dose curve; also: nearly all actives have a fitted effect of over 25% in size)
Procedure, shortened: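 Here HEK293T cells with the ATAD5 luciferase reporter are incubated with test compounds for 15.5 hr, and cytotoxicity is then gauged by measuring protease activity in live cells using fluorescence.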

[4] = qHTS assay for small molecule disruptors of the mitochondrial membrane potential - cell viability (AID 720634; calls by dose curve;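 also: human HepG2 liver cancer cells; nearly all actives have a fitted effect of over 20% in size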)
Procedure, shortened: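 Viability of HepG2 cells is scored from ATP content by luminescence; cells are exposed to compound for 1 hr at 37 C and 5% CO2, then dosed with m-MPI dye before the CellTiter-Glo reagent.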

[5] = qHTS assay for small molecule disruptors of the mitochondrial membrane potential (AID 720635); also: potency is read from the fitted curve at half-maximal effect
Procedure, shortened: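 HepG2 cells exposed to compound 1 hr at 37C, then Mito-MPS dye 30 min. Ratio read of aggregate (540/590 nm) versus monomer (490/535 nm) fluorescence.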

[6] = qHTS assay to test for compound auto fluorescence at 590 nm (red) in HepG2 cells (AID 720674)
Procedure, shortened: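 Fluorescence at 590 nm emission following 540 nm excitation was recorded from HepG2 wells one hour after compound transfer, with DMSO-only wells as vehicle and Rose Bengal sodium equivalency as the scale.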

[7] = qHTS assay to test for compound auto fluorescence at 535 nm (green) in HepG2 cells (AID 720675)
[8] = qHTS assay to test for compound auto fluorescence at 460 nm (blue) in HEK293 cells (AID 720678)
Procedure, shortened: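 Auto fluorescence in the blue band was quantified as triamterene equivalency. HEK293 cells were seeded at 2,000/well, dosed after a 4-5 hr attachment, and kept overnight at 37C before the 405/460 nm reading.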

[9] = qHTS assay to test for compound auto fluorescence at 590 nm (red) in HEK293 cells (AID 720679)
Procedure, shortened: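 Autofluorescence equivalency to Rose Bengal sodium, 540/590nm, in HEK293 cells exposed overnight to 23 nL compound per well.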

[10] = qHTS assay to test for compound auto fluorescence at 535 nm (green) in HEK293 cells (AID 720680)
[11] = qHTS assay to test for compound auto fluorescence at 460 nm (blue) in HEK293 cell free culture (AID 720681)
Procedure, shortened: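 Compounds were added to cell-free DMEM with 10% FBS and fluorescence read directly. The blue channel used 405 nm excitation and 460 nm emission, with triamterene as the reference fluorophore.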

[12] = qHTS assay to test for compound auto fluorescence at 535 nm (green) in HEK293 cell free culture (AID 720682)
Procedure, shortened: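 Measurement is a direct plate read of green fluorescence (485 nm in, 535 nm out) after compound addition to serum-supplemented DMEM lacking cells, with fluorescein used to express intensities.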

[13] = qHTS assay to test for compound auto fluorescence at 590 nm (red) in HEK293 cell free culture (AID 720683)
Procedure, shortened: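 Cell-free wells of DMEM with 10% FBS received compound, and intrinsic fluorescence was read at excitation/emission 540/590 nm. Values expressed as equivalence to Rose Bengal sodium.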

[14] = qHTS assay to test for compound auto fluorescence at 590 nm (red) in HepG2 cell free culture (AID 720684)
Procedure, shortened: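 Rose Bengal sodium served as the reference for red signal. Test compounds were dispensed into serum-containing MEM (10% FBS) without cells, and plates were read at 540/590 nm.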

[15] = qHTS assay to test for compound auto fluorescence at 460 nm (blue) in HepG2 cell free culture (AID 720685)
Procedure, shortened: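 Cell-free plates of MEM plus 10% FBS received 23 nL compound or DMSO vehicle; blue-channel (405/460 nm) intensity scored against triamterene as reference fluorophore.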

[16] = qHTS assay to test for compound auto fluorescence at 535 nm (green) in HepG2 cell free culture (AID 720686)
[17] = qHTS assay to test for compound auto fluorescence at 460 nm (blue) in HepG2 cells (AID 720687)
Procedure, shortened: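 HepG2 cells in MEM with 10% FBS, attached overnight at 37 C, were exposed to compound or DMSO for 1 hr at 37 C, 5% CO2. Blue fluorescence was read at 405/460 nm, with triamterene as reference fluorophore.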

[18] = biological target: Glucocorticoid receptor (Homo sapiens) (UniProt P04150); assay: qHTS assay to identify small molecule agonists of the glucocorticoid receptor (GR) signaling pathway (AID 720691; active = well fitted activation curve with a large enough effect in the signal ratio in the repeat runs, not every such curve was filed as active; the % refers to the signal ratio); conditions: GR-bla HeLa, beta-lactamase reporter ratio, 18 h; activation: at 62.4 µM (top of the series)
Chain of Glucocorticoid receptor (Homo sapiens) (P04150 whole entry, looked up): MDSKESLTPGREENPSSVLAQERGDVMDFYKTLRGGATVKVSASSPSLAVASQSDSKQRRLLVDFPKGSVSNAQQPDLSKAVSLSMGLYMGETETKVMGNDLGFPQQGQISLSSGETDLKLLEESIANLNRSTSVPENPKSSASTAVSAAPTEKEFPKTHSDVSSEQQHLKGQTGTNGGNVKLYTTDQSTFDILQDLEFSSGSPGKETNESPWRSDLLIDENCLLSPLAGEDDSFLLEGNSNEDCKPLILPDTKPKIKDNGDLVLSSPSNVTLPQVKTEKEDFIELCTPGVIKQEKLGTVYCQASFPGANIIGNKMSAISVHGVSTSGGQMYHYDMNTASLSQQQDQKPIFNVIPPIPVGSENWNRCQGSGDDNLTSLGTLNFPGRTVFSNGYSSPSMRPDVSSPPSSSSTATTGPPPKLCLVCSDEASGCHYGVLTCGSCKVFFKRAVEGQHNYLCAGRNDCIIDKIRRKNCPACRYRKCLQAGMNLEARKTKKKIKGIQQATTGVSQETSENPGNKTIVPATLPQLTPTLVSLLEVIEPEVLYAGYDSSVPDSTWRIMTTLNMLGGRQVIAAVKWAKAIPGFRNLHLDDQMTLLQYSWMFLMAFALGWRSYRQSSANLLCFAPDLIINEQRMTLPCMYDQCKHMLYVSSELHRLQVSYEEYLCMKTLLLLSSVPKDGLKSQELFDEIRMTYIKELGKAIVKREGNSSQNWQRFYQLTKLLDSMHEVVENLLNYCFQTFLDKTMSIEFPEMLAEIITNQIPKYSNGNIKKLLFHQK
Procedure, shortened: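 Compounds in DMSO, alongside positive controls, were added to GR-bla HeLa reporter cells and incubated 18 h at 37 C; GRE-driven beta-lactamase was detected by fluorescence after 2 h with FRET substrate at room temperature.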

[19] = biological target: Glucocorticoid receptor (Homo sapiens) (UniProt P04150); assay: qHTS assay to identify small molecule antagonists of the glucocorticoid receptor (GR) signaling pathway (AID 720692; active = well fitted inhibition curve with a large enough effect in the signal ratio in the repeat runs, not every such curve was filed as active; the % refers to the signal ratio)
Procedure, shortened: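 In a 1536-well cell format, compounds were added 4 h after seeding GR-bla HeLa cells, together with dexamethasone at 5 nM final; reporter activity was measured by FRET-substrate fluorescence following 18 h at 37 C.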

| Compound | Potency [1] | Potency [2] | Potency [3] | Potency [4] | Potency [5] | outcome [6] | Potency [7] | Potency [8] | outcome [9] | outcome [10] | Potency [11] | outcome [12] | outcome [13] | outcome [14] | Potency [15] | Potency [16] | Potency [17] | Potency [18] | Potency [19] |
| --- | --- | --- | --- | --- | --- | --- | --- | --- | --- | --- | --- | --- | --- | --- | --- | --- | --- | --- | --- |
| CCN(CC)CCc1c[nH]c2ccccc12 | inactive | inactive | inactive | inactive | inactive | inactive | inactive | inactive | inactive | inactive | inactive | inactive | inactive | inactive | inactive | inactive | inactive | inactive | inactive |
| O=[N+]([O-])c1cccc2cccc([N+](=O)[O-])c12 | inactive | inactive | inactive |  | 9.73 µM (active) | inactive | inactive | inactive | inactive | inactive | inactive |  | inactive | inactive | inactive | inactive | inactive | inactive |  |
| Clc1cc(Cl)c(-c2cc(Cl)c(Cl)cc2Cl)cc1Cl | inactive | inactive | inactive | inactive |  | inactive | inactive |  | inactive | inactive | inactive |  | inactive | inactive | inactive | inactive | inactive | inactive | inactive |
| CNC(=O)/C=C(\C)OP(=O)(OC)OC | inactive | inactive | inactive |  |  | inactive | inactive | inactive | inactive | inactive | inactive | inactive | inactive | inactive | inactive | inactive | inactive | inactive | inactive |
